From ChEMBL document CHEMBL3988442, “University of Dundee, Small-Polar-MMV Screening Library” (2021) come the findings set out here.

The structures appear in SMILES notation. For some of these results: Potency and affinity values are given separately.

Common to all, as to parameters: scale not given: direction of the effect not stated beside the values
The target in assay [1] is Protein translocase subunit SecA (Escherichia coli (strain K12)) (UniProt P10408). The assay can be described thus: Assay to Identify E. coli SecA ATPase Inhibitors. The format is functional. Particulars: 30 µM.
In assay [2] the target is T1, Ubiquitin-activating enzyme e1, putative (Leishmania donovani (strain BPK282A1)) (UniProt E9BSI1).
T1 sequence (whole entry): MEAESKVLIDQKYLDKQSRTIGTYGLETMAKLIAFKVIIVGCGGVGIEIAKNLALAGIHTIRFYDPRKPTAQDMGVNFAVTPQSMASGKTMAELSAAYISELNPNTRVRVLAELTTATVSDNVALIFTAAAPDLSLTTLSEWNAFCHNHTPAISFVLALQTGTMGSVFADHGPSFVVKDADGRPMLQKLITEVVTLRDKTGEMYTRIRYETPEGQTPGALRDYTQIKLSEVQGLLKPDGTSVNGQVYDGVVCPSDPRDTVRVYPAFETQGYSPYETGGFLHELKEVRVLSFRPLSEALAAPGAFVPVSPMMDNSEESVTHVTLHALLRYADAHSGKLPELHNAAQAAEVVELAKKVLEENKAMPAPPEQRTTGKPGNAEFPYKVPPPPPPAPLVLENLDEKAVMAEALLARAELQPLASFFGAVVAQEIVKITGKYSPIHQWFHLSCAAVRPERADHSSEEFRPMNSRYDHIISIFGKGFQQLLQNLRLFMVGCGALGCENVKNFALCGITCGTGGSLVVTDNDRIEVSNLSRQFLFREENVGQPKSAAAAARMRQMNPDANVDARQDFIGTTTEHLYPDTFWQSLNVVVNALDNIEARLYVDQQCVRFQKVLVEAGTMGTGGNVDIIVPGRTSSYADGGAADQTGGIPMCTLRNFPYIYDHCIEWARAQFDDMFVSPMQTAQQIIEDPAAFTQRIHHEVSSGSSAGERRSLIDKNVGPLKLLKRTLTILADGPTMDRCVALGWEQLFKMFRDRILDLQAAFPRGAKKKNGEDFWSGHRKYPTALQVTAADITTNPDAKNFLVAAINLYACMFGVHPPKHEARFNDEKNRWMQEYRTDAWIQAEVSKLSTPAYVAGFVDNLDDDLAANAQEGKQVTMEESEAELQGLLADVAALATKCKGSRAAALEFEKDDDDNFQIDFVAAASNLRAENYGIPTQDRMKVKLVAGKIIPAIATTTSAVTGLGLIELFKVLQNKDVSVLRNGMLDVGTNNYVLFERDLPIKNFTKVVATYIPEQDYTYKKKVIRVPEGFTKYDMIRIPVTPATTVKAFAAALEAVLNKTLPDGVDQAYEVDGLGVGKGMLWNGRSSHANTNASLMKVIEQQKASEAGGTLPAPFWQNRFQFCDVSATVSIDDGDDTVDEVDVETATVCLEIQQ
The assay is described as follows: Leishmania donovani Ubiquitin Activating Enzyme (LdE1). The format is functional. The note with it: 30 µM.

For assay [3], the target named is AMP-activated protein kinase, AMPK (Homo sapiens) (UniProt P54646+O43741+P54619+Q9UGJ0+Q9Y478+Q13131+Q9UGI9). The assay is described as follows: AMP-dependent Kinase enzyme assay. An in vitro enzyme assay that detects ADP turnover that is directly proportional to AMPK activity. This uses naive AMPK that is activated during the assay with MK-8722. Particulars: 30 µM. The format is functional.

For assay [4], the target named is Sialic acid-binding Ig-like lectin 9 (Homo sapiens) (UniProt Q9Y336). The assay is described as follows: Hs-Siglec9 ALPHAscreen SOP 20170721. Particulars: 10 µM. (In general: In Alpha technology, singlet oxygen from a donor bead excites a nearby acceptor bead.)
The test system of another assay is Trypanosoma cruzi. The assay can be described thus: Trypanosoma cruzi phosphomannomutase and mannose-1-phosphate guanylyltransferase assay. Particulars: 10 µM. The format is functional.
Assay [5] has as its target T2, Arginase-2, mitochondrial (Homo sapiens) (UniProt P78540).
T2 sequence (whole entry): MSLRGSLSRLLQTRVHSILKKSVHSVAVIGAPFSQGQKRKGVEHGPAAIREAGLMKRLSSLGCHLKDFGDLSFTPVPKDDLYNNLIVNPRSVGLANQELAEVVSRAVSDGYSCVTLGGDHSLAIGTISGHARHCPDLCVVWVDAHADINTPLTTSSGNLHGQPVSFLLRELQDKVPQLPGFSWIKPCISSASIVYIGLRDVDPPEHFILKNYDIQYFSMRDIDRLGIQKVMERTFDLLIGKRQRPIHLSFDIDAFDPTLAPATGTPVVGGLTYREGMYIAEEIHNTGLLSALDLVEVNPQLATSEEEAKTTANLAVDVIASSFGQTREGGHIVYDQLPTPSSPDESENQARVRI
The assay is described as follows: in vitro enzyme assay to detect the production of urea directly proportional to the activity of Arginase II. Also: in the data most compounds retested in dose-response had high values. It is filed as functional. The note with it: 33.3 µM.

The target of assay [6] is T3, Proteasome subunit beta (Trypanosoma cruzi) (UniProt O96673).
T3 sequence (whole entry): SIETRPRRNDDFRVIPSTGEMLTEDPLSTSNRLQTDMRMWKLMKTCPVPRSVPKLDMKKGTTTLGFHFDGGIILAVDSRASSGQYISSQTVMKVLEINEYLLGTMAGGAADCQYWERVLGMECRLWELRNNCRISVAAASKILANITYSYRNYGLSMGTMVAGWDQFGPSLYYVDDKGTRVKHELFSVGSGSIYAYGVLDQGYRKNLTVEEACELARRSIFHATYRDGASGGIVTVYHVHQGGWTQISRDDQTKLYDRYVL
The assay can be described thus: Trypanosoma cruzi proteasome chymotrypsin-like activity (TcProtChymo) assay. Also: in the data most compounds retested in dose-response had high values. It is filed as functional. Particulars: 9.37 µM.

The species named for the next assay is Homo sapiens. The assay can be described thus: To identify inhibition of the IFN signalling (Jak-Stat) pathway via expression of an eGFP reporter gene under the control of an IFN-stimulated response element (ISRE) containing MxA promoter. The note with it: 30 µM. It is filed as functional. On the technique in general: Reporter assays use an easily measured gene product as a stand-in for the process of interest.

Assay [7] addresses T4, Tyrosyl-tRNA synthetase, putative (Trypanosoma cruzi (strain CL Brener)) (UniProt Q4DSP6).
T4 sequence (whole entry): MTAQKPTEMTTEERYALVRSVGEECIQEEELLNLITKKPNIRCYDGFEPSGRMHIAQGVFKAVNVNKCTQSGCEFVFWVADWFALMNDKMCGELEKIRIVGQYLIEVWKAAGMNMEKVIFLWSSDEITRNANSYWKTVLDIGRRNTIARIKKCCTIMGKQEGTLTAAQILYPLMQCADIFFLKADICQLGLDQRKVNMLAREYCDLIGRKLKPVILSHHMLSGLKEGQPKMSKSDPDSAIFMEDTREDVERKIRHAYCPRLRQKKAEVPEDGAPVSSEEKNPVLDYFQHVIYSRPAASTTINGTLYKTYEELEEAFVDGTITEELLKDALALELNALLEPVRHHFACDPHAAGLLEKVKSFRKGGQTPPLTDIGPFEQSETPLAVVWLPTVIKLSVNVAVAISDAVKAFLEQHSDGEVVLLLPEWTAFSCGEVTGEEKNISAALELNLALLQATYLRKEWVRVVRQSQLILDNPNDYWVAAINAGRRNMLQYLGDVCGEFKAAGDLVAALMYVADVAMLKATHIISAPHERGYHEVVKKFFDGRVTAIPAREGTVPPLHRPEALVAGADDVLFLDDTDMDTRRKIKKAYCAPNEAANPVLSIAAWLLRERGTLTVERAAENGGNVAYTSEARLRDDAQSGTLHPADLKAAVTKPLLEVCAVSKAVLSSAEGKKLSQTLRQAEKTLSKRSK
The assay can be described thus: Trypanosoma cruzi tyrosyl tRNA synthetase (TcYRS) _High Tyrosine SOP. Also: in the data most compounds retested in dose-response had high values. It is filed as functional. The note with it: 30 µM.

For assay [8], the target named is T4, Tyrosyl-tRNA synthetase, putative (Trypanosoma cruzi (strain CL Brener)). The assay is described as follows: Trypanosoma cruzi tyrosyl tRNA synthetase (TcYRS) SOP. The format is functional. Particulars: 30 µM.
Assay [9] concerns the target Chromo domain-containing protein 1 (Saccharomyces cerevisiae (strain ATCC 204508 / S288c) (Baker's yeast)) (UniProt P32657). The assay can be described thus: ScCHD-1 Enzyme Inhibition Assay. Also: in the data most compounds retested in dose-response had high values. The format is functional. The note with it: 30 µM.

Sequence of Sialic acid-binding Ig-like lectin 9 (Homo sapiens) (Q9Y336 whole entry): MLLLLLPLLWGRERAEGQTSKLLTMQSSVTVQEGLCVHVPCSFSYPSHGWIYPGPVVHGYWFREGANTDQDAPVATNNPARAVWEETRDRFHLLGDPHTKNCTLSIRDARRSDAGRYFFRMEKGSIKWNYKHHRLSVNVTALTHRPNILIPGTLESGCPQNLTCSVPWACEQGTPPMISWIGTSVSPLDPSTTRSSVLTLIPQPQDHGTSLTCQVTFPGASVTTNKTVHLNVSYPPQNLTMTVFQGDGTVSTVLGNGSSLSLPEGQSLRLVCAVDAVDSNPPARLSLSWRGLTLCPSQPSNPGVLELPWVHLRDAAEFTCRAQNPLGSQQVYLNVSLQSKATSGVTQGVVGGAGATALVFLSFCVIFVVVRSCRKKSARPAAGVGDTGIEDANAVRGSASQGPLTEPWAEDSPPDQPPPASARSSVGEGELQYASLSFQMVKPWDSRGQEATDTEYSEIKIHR
Sequence of Protein translocase subunit SecA (Escherichia coli (strain K12)) (P10408 whole entry): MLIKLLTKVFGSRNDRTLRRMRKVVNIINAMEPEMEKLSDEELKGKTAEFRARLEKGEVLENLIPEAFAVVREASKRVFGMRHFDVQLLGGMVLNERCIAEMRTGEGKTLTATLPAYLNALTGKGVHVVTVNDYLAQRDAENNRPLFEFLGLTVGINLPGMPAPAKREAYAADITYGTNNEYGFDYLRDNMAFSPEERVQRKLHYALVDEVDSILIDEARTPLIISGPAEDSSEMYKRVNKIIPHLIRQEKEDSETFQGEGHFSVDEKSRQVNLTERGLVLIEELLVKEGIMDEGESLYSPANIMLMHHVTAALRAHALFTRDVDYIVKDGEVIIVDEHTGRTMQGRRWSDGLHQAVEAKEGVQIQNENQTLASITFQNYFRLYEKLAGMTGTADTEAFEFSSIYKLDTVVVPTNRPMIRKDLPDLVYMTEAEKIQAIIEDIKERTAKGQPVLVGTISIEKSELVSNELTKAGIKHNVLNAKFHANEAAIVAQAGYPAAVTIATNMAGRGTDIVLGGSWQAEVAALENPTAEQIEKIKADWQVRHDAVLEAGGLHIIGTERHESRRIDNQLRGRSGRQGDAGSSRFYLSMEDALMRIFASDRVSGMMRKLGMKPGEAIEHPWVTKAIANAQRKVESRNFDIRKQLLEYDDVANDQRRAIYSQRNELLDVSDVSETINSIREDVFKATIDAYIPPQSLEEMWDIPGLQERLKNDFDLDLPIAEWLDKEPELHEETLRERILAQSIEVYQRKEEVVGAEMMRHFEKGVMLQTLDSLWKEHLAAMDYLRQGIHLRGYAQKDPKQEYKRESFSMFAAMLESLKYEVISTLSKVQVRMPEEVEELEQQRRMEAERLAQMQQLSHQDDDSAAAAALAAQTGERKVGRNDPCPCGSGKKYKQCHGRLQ
Sequence of Chromo domain-containing protein 1 (Saccharomyces cerevisiae (strain ATCC 204508 / S288c) (Baker's yeast)) (P32657 whole entry, the tested form may be a part): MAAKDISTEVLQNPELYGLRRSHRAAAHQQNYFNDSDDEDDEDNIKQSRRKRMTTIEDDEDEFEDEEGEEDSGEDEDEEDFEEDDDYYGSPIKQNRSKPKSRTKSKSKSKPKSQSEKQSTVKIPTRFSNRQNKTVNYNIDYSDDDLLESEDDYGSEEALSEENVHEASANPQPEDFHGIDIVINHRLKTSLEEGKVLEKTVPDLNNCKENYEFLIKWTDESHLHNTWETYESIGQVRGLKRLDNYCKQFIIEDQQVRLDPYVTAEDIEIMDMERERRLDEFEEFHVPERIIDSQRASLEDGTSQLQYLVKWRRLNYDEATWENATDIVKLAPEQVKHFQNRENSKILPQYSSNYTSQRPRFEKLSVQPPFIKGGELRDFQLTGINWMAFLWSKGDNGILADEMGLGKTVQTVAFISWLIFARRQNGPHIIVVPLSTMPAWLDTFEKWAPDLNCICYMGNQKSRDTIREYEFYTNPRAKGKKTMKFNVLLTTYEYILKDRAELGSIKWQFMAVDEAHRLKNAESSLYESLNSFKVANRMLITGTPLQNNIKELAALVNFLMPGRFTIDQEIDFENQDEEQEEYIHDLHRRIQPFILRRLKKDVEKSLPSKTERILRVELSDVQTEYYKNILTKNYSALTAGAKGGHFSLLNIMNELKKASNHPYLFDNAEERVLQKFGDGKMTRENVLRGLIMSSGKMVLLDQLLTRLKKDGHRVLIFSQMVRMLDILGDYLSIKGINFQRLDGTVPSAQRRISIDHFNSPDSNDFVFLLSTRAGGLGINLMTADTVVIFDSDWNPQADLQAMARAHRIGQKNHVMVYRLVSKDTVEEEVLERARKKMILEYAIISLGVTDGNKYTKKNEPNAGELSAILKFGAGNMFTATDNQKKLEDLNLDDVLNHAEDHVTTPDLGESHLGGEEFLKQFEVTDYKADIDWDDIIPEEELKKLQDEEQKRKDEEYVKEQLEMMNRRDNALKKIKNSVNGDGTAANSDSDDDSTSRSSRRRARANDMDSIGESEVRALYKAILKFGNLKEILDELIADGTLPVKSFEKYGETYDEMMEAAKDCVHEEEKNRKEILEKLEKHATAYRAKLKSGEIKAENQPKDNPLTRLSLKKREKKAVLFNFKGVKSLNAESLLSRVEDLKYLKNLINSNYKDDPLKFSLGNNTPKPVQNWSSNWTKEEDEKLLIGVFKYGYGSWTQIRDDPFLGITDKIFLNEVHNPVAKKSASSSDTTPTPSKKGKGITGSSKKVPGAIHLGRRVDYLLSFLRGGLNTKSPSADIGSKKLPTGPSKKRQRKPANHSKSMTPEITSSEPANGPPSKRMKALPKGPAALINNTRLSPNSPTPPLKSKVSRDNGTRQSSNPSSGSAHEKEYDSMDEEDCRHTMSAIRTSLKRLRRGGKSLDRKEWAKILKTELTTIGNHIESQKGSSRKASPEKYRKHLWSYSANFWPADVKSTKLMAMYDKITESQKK

On to `Cc1cccc(C(=O)NCc2ccc(S(N)(=O)=O)cc2)n1`, for which the Percent Effect in assay [1] is -5.17%; in assay [2], 20.8%; in assay [3], 1.31%; in assay [4], -0.564%; in the assay on Trypanosoma cruzi, -0.187%; in [5] it was 2.85%. For the same compound, the Percent Effect in assay [6] is 4.39%; in the assay filed under Homo sapiens, 8.2%; in assay [7], 9.71%; in [8] it was 24.4%; in [9], -6.84%.
With `CCc1nc(CN2CCN(c3ncnc4cc(F)ccc34)CC2)no1`, the Percent Effect is -8.93% in assay [1]; 0% in [2]; -0.509% in assay [3]; 2.81% in assay [4]; -3.44% with Trypanosoma cruzi; 0% in assay [5]. The Percent Effect is 9.65% in [6]; 75.3% in the assay filed under Homo sapiens; -3.23% in assay [7]; -6.17% in [8]; 1.03% in assay [9].
For `OC1CCN(Cc2c(C3CCCNC3)[nH]c3ncccc23)CC1` (stereo unspecified), the Percent Effect in [1] is -5.49%; in [2] it was 12.2%; in [3], 11.9%; in assay [4], 5.12%; in the assay on Trypanosoma cruzi, -5.93%; in assay [5] it was -3.94%. The Percent Effect in assay [6] was 8.42%; in the assay listed under Homo sapiens it was -1.37%; in assay [7] it was -5.38%; in [8], 9.09%; in [9] it was -6.12%.
Consider `Cc1ccc(C(=O)N2C[C@@H]3COC[C@]3(COc3cccnc3)C2)cn1`, for which the Percent Effect was 1.3% in assay [1]; 18.9% in assay [2]; 0.636% in [3]; -16.3% in assay [4]; 1.07% with Trypanosoma cruzi; 7.33% in assay [5]. The Percent Effect in assay [6] worked out at 13.3%; in the assay filed under Homo sapiens, 30.2%; in assay [7], 4.32%; in [8], 7.69%; in assay [9], 4.76%.
On to `CC(C)c1nccn1C1CCCN(C(=O)c2ccnc(N(C)C)c2)C1` (stereo unspecified), for which the Percent Effect is -2.97% in assay [1]; -7.79% in assay [2]; -1.67% in assay [3]; -1.25% in assay [4]; 0.0979% in the assay on Trypanosoma cruzi; 1.47% in assay [5]. Also, the Percent Effect is 10.6% in [6]; 18.4% in the assay filed under Homo sapiens; 1.91% in assay [7]; -11.8% in [8]; -18.1% in assay [9].
With `O=C(c1nc(=O)[nH][nH]1)N1CCCC(c2cc(C(F)(F)F)[nH]n2)C1` (stereo unspecified), the Percent Effect in assay [1] is -9.02%; in [2], -8.11%; in assay [3], -7.65%; in assay [4], 26.3%; in the assay on Trypanosoma cruzi it was 11.2%; in assay [5] it was 2.77%. In addition, the Percent Effect in [6] is 10.8%; in the assay filed under Homo sapiens, 15.2%; in assay [7] it was 5.94%; in assay [8] it was 13.4%; in assay [9] it was -7.89%.
As for `c1ccc2oc(CCCN3CCCC3Cn3cncn3)nc2c1` (stereo unspecified), the Percent Effect in [1] is -1.49%; in assay [2] it was 0%; in assay [3], 0.485%; in assay [4] it was 12.2%; with Trypanosoma cruzi, -1.02%; in [5] it was 3.51%. The Percent Effect in [6] came out at 5.92%; in the assay listed under Homo sapiens it was 13.6%; in [7], 7.92%; in [8], 6.1%; in [9], 7.47%.
Take `Cc1ccc(=O)n(CC2(O)CCN(Cc3cnc(C)nc3)CC2)n1`: the Percent Effect in [1] was -6.32%; in [2], 6.76%; in [3], 4.75%; in [4], -1.5%; with Trypanosoma cruzi, -2.96%; in assay [5], -3.48%. The Percent Effect is 11.9% in assay [6]; 17.5% in the assay listed under Homo sapiens; -1.07% in assay [7]; 3.9% in assay [8]; 5.12% in assay [9].
Turning to `O=C(CC1CC1)NCc1cc(=O)n2c(n1)CN(Cc1ccoc1)CCC2`, the Percent Effect in assay [1] was -2.92%; in assay [2], -11%; in [3], -1.08%; in assay [4], 0.919%; with Trypanosoma cruzi, 7.34%; in assay [5], -1.2%. In addition, the Percent Effect is 18.9% in assay [6]; 4.85% in the assay filed under Homo sapiens; 3.12% in [7]; 6.17% in [8]; -3.77% in assay [9].
As for `CC(C)c1ccc(CN2CCC3(CCCN(c4nncs4)C3)C2)cc1` (stereo unspecified), the Percent Effect in [1] is -5.12%; in assay [2] it was 2.7%; in assay [3], -2.41%; in [4], 37.5%; in the assay on Trypanosoma cruzi, 9.87%; in [5], -1.74%. In addition, the Percent Effect is 1.97% in assay [6]; -25% in the assay listed under Homo sapiens; 4.3% in assay [7]; 13.6% in [8]; -4.2% in assay [9].
Turning to `Cc1nnc(C2Cc3ccccc3CN2Cc2ncc(C(C)(C)C)o2)o1` (stereo unspecified), the Percent Effect in assay [1] is -1.87%; in assay [2] it was 15.6%; in assay [3] it was 3.3%; in [4], -12.9%; in the assay with Trypanosoma cruzi it was -3.82%; in [5] it was -1.05%. Moreover, the Percent Effect in assay [6] is 20.8%; in the assay filed under Homo sapiens, 27.9%; in assay [7], 8.57%; in [8], 11.8%; in [9], -17.8%.
